Measured values reported in PubChem BioAssay AID1159580 (chemical genetic matrix, 2015).
Several values for one entry are separate records, joined by “and”; a condition that tells them apart may be missing. Equal entries are not always repeated. Out of some 5,500 compounds screened, about 2,000 (36%) were called active. Roughly 18% stayed inconclusive and do not appear here. Rule as the data show it: active = normalized growth mostly below about 0.91 (no sharp cut-off); inconclusive = no clear call, values can overlap the other calls; inactive = mostly above about 0.92. The list shows a part of the results.

Assay: chemical genetic growth profiling, strain panel (AID 1159580);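 also: tested at 20 µM; growth read once vehicle control cultures reached saturation at 30 °C; 1 = growth at the plate median or of vehicle wells; lower values mean less growth of the strain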
Conditions: growth OD

Measured: normalized growth

Cc1cccc(C)c1OCC(C)N (stereo not drawn)
inactive: S. cerevisiae deletion strains, locus YKL009W, strain mrt4, stronger effect = lower value 0.972 | S. cerevisiae deletion strains, locus YKL068W, stronger effect = lower value 0.982 | S. cerevisiae deletion strains, locus YKL085W, strain MDH1 (second series), stronger effect = lower value 1.04 | S. cerevisiae deletion strains, locus YKL085W, strain MDH1, stronger effect = lower value 1.04 | S. cerevisiae deletion strains, locus YKL160W, strain elf1, stronger effect = lower value 1 | S. cerevisiae deletion strains, locus YKL190W, strain CNB1, stronger effect = lower value 0.996 | S. cerevisiae deletion strains, locus YKR001C, strain vps1, stronger effect = lower value 0.99 | S. cerevisiae deletion strains, locus YKR026C, strain gcn3, stronger effect = lower value 0.999 | S. cerevisiae deletion strains, locus YKR091W, strain srl3, stronger effect = lower value 1.01 | S. cerevisiae deletion strains, locus YLL001W, strain dnm1, stronger effect = lower value 1.02 | S. cerevisiae deletion strains, locus YLL026W, stronger effect = lower value 1.02 | S. cerevisiae deletion strains, locus YLL041C, strain sdh2, stronger effect = lower value 1.01 | S. cerevisiae deletion strains, locus YLR027C, strain aat2, stronger effect = lower value 1.01 | S. cerevisiae deletion strains, locus YLR039C, strain RIC1, stronger effect = lower value 1.02 | S. cerevisiae deletion strains, locus YLR058C, strain SHM2, stronger effect = lower value 0.998 | S. cerevisiae deletion strains, locus YLR102C, strain apc9, stronger effect = lower value 0.989 | S. cerevisiae deletion strains, locus YLR113W, strain HOG1, stronger effect = lower value 0.987 | S. cerevisiae deletion strains, locus YLR221C, strain rsa3, stronger effect = lower value 1 | S. cerevisiae deletion strains, locus YLR258W, strain gsy2, stronger effect = lower value 1.01 | S. cerevisiae deletion strains, locus YLR262C, strain YPT6 (second series), stronger effect = lower value 1.01 | S. cerevisiae deletion strains, locus YLR262C, strain YPT6, stronger effect = lower value 0.993 | S. cerevisiae deletion strains, locus YLR268W, strain sec22, stronger effect = lower value 0.993 | S. cerevisiae deletion strains, locus YLR320W, strain mms22, stronger effect = lower value 1.03 | S. cerevisiae deletion strains, locus YLR330W, strain CHS5, stronger effect = lower value 0.992 | S. cerevisiae deletion strains, locus YLR342W, strain FKS1 (second series), stronger effect = lower value 1.01 | S. cerevisiae deletion strains, locus YLR342W, strain FKS1, stronger effect = lower value 1.01 | S. cerevisiae deletion strains, locus YLR357W, strain rsc2, stronger effect = lower value 1.02 | S. cerevisiae deletion strains, locus YLR370C, strain arc18, stronger effect = lower value 1.01 | S. cerevisiae deletion strains, locus YLR371W, strain rom2, stronger effect = lower value 0.988 | S. cerevisiae deletion strains, locus YLR384C, strain iki3, stronger effect = lower value 1.01 | S. cerevisiae deletion strains, locus YLR418C, strain cdc73, stronger effect = lower value 1.03 | S. cerevisiae deletion strains, locus YML016C, strain PPZ1, stronger effect = lower value 0.995 | S. cerevisiae deletion strains, locus YML032C, strain rad52, stronger effect = lower value 1 | S. cerevisiae deletion strains, locus YML120C, strain ndi1, stronger effect = lower value 1 | S. cerevisiae deletion strains, locus YML124C, strain tub3, stronger effect = lower value 0.991 | S. cerevisiae deletion strains, locus YMR058W, strain fet3, stronger effect = lower value 1.02 | S. cerevisiae deletion strains, locus YMR078C, strain ctf18, stronger effect = lower value 0.986 | S. cerevisiae deletion strains, locus YMR125W, strain sto1, stronger effect = lower value 1.01 | S. cerevisiae deletion strains, locus YMR129W, stronger effect = lower value 0.994 | S. cerevisiae deletion strains, locus YMR205C, strain PFK2, stronger effect = lower value 1.03 | S. cerevisiae deletion strains, locus YMR223W, strain ubp8, stronger effect = lower value 1.01 | S. cerevisiae deletion strains, locus YMR231W, strain pep5, stronger effect = lower value 1.01 | S. cerevisiae deletion strains, locus YMR263W, strain SAP30, stronger effect = lower value 0.993 | S. cerevisiae deletion strains, locus YMR307W, strain GAS1, stronger effect = lower value 0.969 | S. cerevisiae deletion strains, locus YNL067W, strain RPL9B, stronger effect = lower value 1.01 | S. cerevisiae deletion strains, locus YNL071W, strain lat1, stronger effect = lower value 1.01 | S. cerevisiae deletion strains, locus YNL153C, strain GIM3, stronger effect = lower value 1.03 and 1 | S. cerevisiae deletion strains, locus YNL175C, strain NOP13, stronger effect = lower value 1 | S. cerevisiae deletion strains, locus YNL183C, strain NPR1, stronger effect = lower value 0.956 | S. cerevisiae deletion strains, locus YNL197C, strain WHI3, stronger effect = lower value 0.992 | S. cerevisiae deletion strains, locus YNL209W, strain ssb2, stronger effect = lower value 1.01 | S. cerevisiae deletion strains, locus YNL224C, strain SQS1, stronger effect = lower value 1 | S. cerevisiae deletion strains, locus YNL233W, strain BNI4, stronger effect = lower value 1.03 | S. cerevisiae deletion strains, locus YNL248C, strain rpa49, stronger effect = lower value 0.991 | S. cerevisiae deletion strains, locus YNL250W, strain rad50, stronger effect = lower value 0.987 | S. cerevisiae deletion strains, locus YNL271C, strain bni1, stronger effect = lower value 0.985 | S. cerevisiae deletion strains, locus YNL298W, strain CLA4, stronger effect = lower value 0.986 | S. cerevisiae deletion strains, locus YNL307C, strain MCK1, stronger effect = lower value 1.02 | S. cerevisiae deletion strains, locus YNL322C, strain KRE1 (second series), stronger effect = lower value 1 | S. cerevisiae deletion strains, locus YNL322C, strain KRE1, stronger effect = lower value 0.991 | S. cerevisiae deletion strains, locus YNR049C, strain mso1, stronger effect = lower value 1 | S. cerevisiae deletion strains, locus YNR052C, strain pop2, stronger effect = lower value 0.977 | S. cerevisiae deletion strains, locus YOL006C, strain TOP1, stronger effect = lower value 1.11 | S. cerevisiae deletion strains, locus YOL012C, strain htz1 1.19 | S. cerevisiae deletion strains, locus YOL147C, strain pex11, stronger effect = lower value 0.99 | S. cerevisiae deletion strains, locus YOR001W, strain rrp6, stronger effect = lower value 0.994 | S. cerevisiae deletion strains, locus YOR061W, strain CKA2, stronger effect = lower value 0.998 | S. cerevisiae deletion strains, locus YOR069W, strain VPS5, stronger effect = lower value 0.988 | S. cerevisiae deletion strains, locus YOR070C, strain gyp1, stronger effect = lower value 0.997 | S. cerevisiae deletion strains, locus YOR080W, strain dia2, stronger effect = lower value 1.01 | S. cerevisiae deletion strains, locus YOR083W, strain WHI5 (second series), stronger effect = lower value 1 | S. cerevisiae deletion strains, locus YOR083W, strain WHI5, stronger effect = lower value 0.993 | S. cerevisiae deletion strains, locus YOR106W, strain vam3, stronger effect = lower value 1.01 | S. cerevisiae deletion strains, locus YOR136W, strain idh2, stronger effect = lower value 0.987 | S. cerevisiae deletion strains, locus YOR144C, strain elg1, stronger effect = lower value 0.991 | S. cerevisiae deletion strains, locus YOR184W, strain ser1, stronger effect = lower value 1.03 | S. cerevisiae deletion strains, locus YOR231W, strain MKK1, stronger effect = lower value 0.999 | S. cerevisiae deletion strains, locus YOR265W, strain rbl2, stronger effect = lower value 1.01 | S. cerevisiae deletion strains, locus YOR270C, strain vph1, stronger effect = lower value 1.05 | S. cerevisiae deletion strains, locus YOR290C, strain snf2, stronger effect = lower value 1 | S. cerevisiae deletion strains, locus YOR316C, strain cot1, stronger effect = lower value 0.977 | S. cerevisiae deletion strains, locus YPL051W, strain arl3, stronger effect = lower value 1 | S. cerevisiae deletion strains, locus YPL078C, strain atp4, stronger effect = lower value 1 | S. cerevisiae deletion strains, locus YPL106C, strain sse1, stronger effect = lower value 1.02 | S. cerevisiae deletion strains, locus YPL240C, strain hsp82, stronger effect = lower value 1.01 | S. cerevisiae deletion strains, locus YPL241C, strain CIN2, stronger effect = lower value 0.995 | S. cerevisiae deletion strains, locus YPL256C, strain CLN2, stronger effect = lower value 0.998 | S. cerevisiae deletion strains, locus YPR119W, strain clb2, stronger effect = lower value 0.993 | S. cerevisiae deletion strains, locus YPR141C, strain kar3, stronger effect = lower value 0.983 | S. cerevisiae deletion strains, locus YPR163C, strain tif3, stronger effect = lower value 0.981 | S. cerevisiae deletion strains, locus YPR167C, strain met16, stronger effect = lower value 0.978 | S. cerevisiae deletion strains, strain wtn01, stronger effect = lower value 0.983 | S. cerevisiae strains, strain wild type, stronger effect = lower value 0.997
